From the supplement of paper PMC10849652
About 8,800 targets were measured; listed, in parts, are those with a hit and a random draw of the rest. About 0.5% of all pairs of compound and target were hits.

Tests used:
Assay in all cases: log2 fold change, soluble protein after heating vs DMSO (PISA); higher = thermal stabilisation; K562 lysate, 10 uM; active = over 0.2 and 3.5 SD of the protein, either way, in both replicates (recomputed)
erlotinib = compound: C#Cc1cccc(Nc2ncnc3cc(OCCOC)c(OCCOC)cc23)c1 [erlotinib]
In short: (§1)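 Log-two fold change in thermal stability relative to solvent controls is reported from duplicates. For each sample, crude K562 extract from dounce-homogenised pellets in PBS pH 7.4 with 1 mM MgCl2, at 1 mg/mL protein, was treated with 10 μM compound for 30 min. Aliquots heated for 3 min across 48°C-58°C were pooled, brought to 0.5% NP-40 at 4°C and cleared at 21,000xg for 90 min. The supernatant was quantified by TMTpro 16plex LC-MS/MS with channel sums equalised.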

[1] = compound: C/C(=N\NC(=O)C1=CC(=CC=C1)S(=O)(=O)N2CCOCC2)/C3=C(C=CC(=C3)Cl)O
In short: as §1

[2] = compound: C1=CC(=CC=C1C2=NC3=C(N2)C=C(C=C3)C(=O)N)OC4=CC=C(C=C4)Cl
In short: as §1

[3] = compound: C1=CC2=C(C=CC(=C2)/C=C\3/C(=O)NC(=NCC4=CC=CS4)S3)N=C1
In short: as §1

[4] = compound: C1=CC2=NC=CN=C2C=C1/C=C/3\C(=O)NC(=O)S3
In short: as §1

[5] = compound: C1=CC=C(C=C1)C2=NC(=C(N2)C3=CC=NC=C3)C4=CC(=C(C=C4)Cl)O
In short: as §1

[6] = compound: C1=CC=C2C(=C1)C3=NNC4=CC=CC(=C43)C2=O
In short: as §1

[7] = compound: C1CCN(C1)C(=O)NC2=CC=CC(=C2)NC3=NC=C(C(=N3)NCCC4=CN=CN4)Br
In short: as §1

[8] = compound: C1CN(CCC1(CC2=CC=C(C=C2)Cl)N)C3=NC=NC4=C3C=CN4
In short: as §1

IRAK-1-4 Inhibitor I = compound: C1COCCN1CCN2C3=CC=CC=C3N=C2NC(=O)C4=CC(=CC=C4)[N+](=O)[O-] [IRAK-1-4 Inhibitor I]
In short: as §1

Measured: log2 fold change

DDX54 isoform 2 (UniProt Q8TDD1)
inactive: erlotinib -0.088 | [1] -0.36 | [2] -0.038 | [3] -0.035 | [4] -0.191 | [5] -0.001 | [6] -0.054 | [7] 0.069 | [8] 0.014 | IRAK-1-4 Inhibitor I -0.058

CIAO2A (UniProt Q9H5X1)
UniProt Q9H5X1, sequence (Q9H5X1 whole entry, looked up): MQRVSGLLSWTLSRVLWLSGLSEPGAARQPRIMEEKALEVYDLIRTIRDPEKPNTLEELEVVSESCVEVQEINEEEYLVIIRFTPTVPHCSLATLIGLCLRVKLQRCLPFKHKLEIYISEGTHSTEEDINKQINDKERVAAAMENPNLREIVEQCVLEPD
inactive: erlotinib -0.052 | [1] 0.029 | [2] 0.03 | [3] -0.056 | [4] -0.071 | [5] -0.025 | [6] -0.007 | [7] 0.04 | [8] 0.009 | IRAK-1-4 Inhibitor I 0.032

CUL1 (UniProt Q13616)
UniProt Q13616, sequence (Q13616 whole entry, looked up): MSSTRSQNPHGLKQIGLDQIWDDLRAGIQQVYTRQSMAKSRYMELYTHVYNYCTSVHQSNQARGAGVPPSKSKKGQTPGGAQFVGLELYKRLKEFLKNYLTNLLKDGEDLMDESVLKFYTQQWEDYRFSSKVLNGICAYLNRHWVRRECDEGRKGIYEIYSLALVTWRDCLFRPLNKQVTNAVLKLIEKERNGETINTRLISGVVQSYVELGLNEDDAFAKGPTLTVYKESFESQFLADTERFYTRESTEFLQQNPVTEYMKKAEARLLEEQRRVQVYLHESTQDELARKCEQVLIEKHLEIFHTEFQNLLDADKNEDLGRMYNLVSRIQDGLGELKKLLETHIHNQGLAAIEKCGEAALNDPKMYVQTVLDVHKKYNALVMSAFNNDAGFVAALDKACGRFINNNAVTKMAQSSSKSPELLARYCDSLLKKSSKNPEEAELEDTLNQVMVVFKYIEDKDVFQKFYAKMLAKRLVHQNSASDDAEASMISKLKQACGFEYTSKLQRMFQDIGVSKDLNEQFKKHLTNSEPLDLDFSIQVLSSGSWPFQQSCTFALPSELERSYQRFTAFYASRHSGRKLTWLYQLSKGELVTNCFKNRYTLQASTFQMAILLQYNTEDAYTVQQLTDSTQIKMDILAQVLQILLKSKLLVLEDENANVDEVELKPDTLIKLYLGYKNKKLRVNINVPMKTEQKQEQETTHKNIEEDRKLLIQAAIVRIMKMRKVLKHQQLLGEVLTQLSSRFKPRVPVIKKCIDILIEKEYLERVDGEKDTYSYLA
inactive: erlotinib -0.011 | [1] 0.006 | [2] 0.026 | [3] 0.01 | [4] 0.009 | [5] -0.011 | [6] 0.017 | [7] 0 | [8] -0.006 | IRAK-1-4 Inhibitor I -0.013

CTNNBL1 (UniProt Q8WYA6)
UniProt Q8WYA6, sequence (Q8WYA6 whole entry, looked up): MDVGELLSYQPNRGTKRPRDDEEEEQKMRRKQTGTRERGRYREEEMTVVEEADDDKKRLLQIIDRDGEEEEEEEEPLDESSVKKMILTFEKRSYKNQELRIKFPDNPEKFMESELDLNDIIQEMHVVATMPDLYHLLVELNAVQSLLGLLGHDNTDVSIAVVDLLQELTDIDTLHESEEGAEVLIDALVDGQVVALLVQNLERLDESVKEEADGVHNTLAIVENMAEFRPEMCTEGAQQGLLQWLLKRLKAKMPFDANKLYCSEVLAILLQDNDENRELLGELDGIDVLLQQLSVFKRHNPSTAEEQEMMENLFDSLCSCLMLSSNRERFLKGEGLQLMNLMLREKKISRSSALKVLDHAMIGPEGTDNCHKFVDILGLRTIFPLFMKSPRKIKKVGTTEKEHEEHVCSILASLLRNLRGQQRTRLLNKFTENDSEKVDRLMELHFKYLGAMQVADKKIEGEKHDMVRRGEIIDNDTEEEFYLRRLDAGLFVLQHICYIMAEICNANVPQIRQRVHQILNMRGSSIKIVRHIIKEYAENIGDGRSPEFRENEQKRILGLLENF
inactive: erlotinib 0.023 | [1] 0.052 | [2] 0.023 | [3] 0.018 | [4] 0.015 | [5] 0.103 | [6] -0.033 | [7] -0.042 | [8] -0.033 | IRAK-1-4 Inhibitor I 0.088

CLP1 (UniProt Q92989)
inactive: erlotinib 0.024 | [1] 0.027 | [2] -0.011 | [3] -0.001 | [4] -0.045 | [5] -0.014 | [6] 0.034 | [7] -0.024 | [8] -0.033 | IRAK-1-4 Inhibitor I -0.045

DMAC2L (UniProt Q99766)
UniProt Q99766, sequence (Q99766 whole entry, looked up): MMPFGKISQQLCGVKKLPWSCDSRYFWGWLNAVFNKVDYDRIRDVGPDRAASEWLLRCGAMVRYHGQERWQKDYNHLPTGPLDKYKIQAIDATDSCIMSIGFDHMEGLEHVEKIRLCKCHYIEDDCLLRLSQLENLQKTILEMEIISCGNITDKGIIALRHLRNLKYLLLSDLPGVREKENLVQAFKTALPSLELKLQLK
inactive: erlotinib -0.057 | [1] 0.033 | [2] -0.017 | [3] 0.008 | [4] -0.074 | [5] 0.015 | [6] -0.066 | [7] -0.068 | [8] 0.027 | IRAK-1-4 Inhibitor I -0.005

CPT1A (UniProt P50416)
UniProt P50416, sequence (P50416 whole entry, looked up): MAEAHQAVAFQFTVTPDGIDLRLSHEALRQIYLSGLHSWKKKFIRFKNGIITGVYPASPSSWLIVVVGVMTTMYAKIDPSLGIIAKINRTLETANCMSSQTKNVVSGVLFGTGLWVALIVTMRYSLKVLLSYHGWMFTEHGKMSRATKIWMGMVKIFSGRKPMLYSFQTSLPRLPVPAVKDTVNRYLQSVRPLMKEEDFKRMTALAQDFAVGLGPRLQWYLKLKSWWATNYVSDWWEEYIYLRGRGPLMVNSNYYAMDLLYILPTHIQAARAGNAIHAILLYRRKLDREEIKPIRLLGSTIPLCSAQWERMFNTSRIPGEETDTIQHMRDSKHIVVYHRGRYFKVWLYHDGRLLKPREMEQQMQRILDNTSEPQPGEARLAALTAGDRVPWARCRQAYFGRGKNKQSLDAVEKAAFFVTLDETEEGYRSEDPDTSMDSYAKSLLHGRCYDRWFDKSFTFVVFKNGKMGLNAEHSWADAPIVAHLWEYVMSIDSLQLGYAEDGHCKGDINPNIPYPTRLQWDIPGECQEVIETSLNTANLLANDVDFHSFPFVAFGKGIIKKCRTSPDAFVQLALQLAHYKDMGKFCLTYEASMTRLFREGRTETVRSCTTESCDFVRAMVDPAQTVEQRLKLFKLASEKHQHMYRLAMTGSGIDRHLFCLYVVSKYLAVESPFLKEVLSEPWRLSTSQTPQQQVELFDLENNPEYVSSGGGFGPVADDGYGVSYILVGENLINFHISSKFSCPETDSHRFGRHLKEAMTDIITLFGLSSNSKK
inactive: erlotinib -0.029 | [1] -0.034 | [2] 0.01 | [3] -0.001 | [4] -0.05 | [5] 0.002 | [6] 0.011 | [7] -0.036 | [8] 0.024 | IRAK-1-4 Inhibitor I -0.008

CHML (UniProt P26374)
UniProt P26374, sequence (P26374 whole entry, looked up): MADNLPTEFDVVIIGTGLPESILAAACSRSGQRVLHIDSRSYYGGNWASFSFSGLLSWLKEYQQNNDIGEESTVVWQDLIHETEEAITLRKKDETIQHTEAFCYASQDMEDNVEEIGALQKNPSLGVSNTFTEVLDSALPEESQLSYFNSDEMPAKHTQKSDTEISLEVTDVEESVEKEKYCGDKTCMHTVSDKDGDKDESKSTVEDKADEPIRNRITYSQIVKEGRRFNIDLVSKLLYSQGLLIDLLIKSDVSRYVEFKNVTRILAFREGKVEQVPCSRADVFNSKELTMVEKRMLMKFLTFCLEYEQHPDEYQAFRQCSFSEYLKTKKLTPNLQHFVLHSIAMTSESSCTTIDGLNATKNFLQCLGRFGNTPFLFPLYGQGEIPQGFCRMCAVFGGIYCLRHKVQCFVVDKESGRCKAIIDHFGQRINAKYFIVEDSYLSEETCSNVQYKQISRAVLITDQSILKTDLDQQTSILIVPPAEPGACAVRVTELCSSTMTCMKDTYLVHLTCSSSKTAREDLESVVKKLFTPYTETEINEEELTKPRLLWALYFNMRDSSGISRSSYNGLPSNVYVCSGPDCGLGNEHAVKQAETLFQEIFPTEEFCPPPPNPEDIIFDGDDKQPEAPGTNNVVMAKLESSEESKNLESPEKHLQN
inactive: erlotinib -0.03 | [1] -0.031 | [2] 0.028 | [3] -0.026 | [4] -0.013 | [5] -0.021 | [6] -0.004 | [7] -0.033 | [8] -0.001 | IRAK-1-4 Inhibitor I -0.012

DPM1 (UniProt O60762)
UniProt O60762, sequence (O60762 whole entry, looked up): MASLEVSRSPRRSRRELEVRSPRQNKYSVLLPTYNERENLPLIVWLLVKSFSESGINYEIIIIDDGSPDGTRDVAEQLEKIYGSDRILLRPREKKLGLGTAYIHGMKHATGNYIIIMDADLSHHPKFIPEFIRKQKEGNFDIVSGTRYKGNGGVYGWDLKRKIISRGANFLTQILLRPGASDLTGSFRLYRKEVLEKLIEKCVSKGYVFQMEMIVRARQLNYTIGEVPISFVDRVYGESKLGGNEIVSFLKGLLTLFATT
inactive: erlotinib -0.009 | [1] -0.039 | [2] -0.036 | [3] 0.056 | [4] -0.015 | [5] -0.007 | [6] 0.041 | [7] -0.022 | [8] -0.014 | IRAK-1-4 Inhibitor I -0.008

CXXC1 isoform 2 (UniProt Q9P0U4)
inactive: erlotinib 0.02 | [1] -0.031 | [2] -0.051 | [3] 0.029 | [4] -0.085 | [5] -0.036 | [6] -0.088 | [7] 0.082 | [8] 0.04 | IRAK-1-4 Inhibitor I 0.059

CNTN4 (UniProt Q8IWV2)
inactive: erlotinib 0.053 | [1] 0.063 | [2] 0.138 | [3] -0.03 | [4] 0.053 | [5] 0.046 | [6] -0.203 | [7] -0.124 | [8] 0.138 | IRAK-1-4 Inhibitor I 0.119

DES (UniProt P17661)
UniProt P17661, sequence (P17661 whole entry, looked up): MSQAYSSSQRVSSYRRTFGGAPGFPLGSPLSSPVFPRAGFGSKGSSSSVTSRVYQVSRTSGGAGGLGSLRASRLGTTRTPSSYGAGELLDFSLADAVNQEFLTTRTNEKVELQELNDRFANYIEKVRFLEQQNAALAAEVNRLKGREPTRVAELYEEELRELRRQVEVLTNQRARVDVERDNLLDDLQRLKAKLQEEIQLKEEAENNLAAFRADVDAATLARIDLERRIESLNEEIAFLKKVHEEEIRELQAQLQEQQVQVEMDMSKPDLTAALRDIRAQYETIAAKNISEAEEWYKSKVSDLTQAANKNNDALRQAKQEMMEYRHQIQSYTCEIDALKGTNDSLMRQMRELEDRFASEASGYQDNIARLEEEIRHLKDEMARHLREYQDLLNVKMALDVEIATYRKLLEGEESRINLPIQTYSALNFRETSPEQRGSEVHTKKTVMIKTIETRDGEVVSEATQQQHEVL
inactive: erlotinib 0.014 | [1] 0.012 | [2] 0.023 | [3] -0.074 | [4] -0.016 | [5] -0.026 | [6] -0.018 | [7] 0.048 | [8] 0.1 | IRAK-1-4 Inhibitor I 0.09

CNP (UniProt P09543)
UniProt P09543, sequence (P09543 whole entry, looked up): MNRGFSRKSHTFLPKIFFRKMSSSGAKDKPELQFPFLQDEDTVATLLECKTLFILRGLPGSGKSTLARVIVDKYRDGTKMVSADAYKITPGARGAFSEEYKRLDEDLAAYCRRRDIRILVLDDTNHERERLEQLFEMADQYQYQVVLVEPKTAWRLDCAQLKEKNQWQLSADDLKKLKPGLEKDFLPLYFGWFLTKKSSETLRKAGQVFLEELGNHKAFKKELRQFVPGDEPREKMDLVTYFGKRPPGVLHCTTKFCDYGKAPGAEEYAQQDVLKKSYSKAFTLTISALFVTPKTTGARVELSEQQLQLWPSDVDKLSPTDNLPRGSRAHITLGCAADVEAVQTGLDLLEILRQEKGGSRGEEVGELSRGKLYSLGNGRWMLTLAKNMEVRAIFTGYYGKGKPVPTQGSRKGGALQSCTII
inactive: erlotinib -0.005 | [1] -0.066 | [2] 0.002 | [3] -0.012 | [4] -0.022 | [5] 0.007 | [6] -0.004 | [7] -0.016 | [8] 0 | IRAK-1-4 Inhibitor I -0.002

DFFB (UniProt O76075)
UniProt O76075, sequence (O76075 whole entry, looked up): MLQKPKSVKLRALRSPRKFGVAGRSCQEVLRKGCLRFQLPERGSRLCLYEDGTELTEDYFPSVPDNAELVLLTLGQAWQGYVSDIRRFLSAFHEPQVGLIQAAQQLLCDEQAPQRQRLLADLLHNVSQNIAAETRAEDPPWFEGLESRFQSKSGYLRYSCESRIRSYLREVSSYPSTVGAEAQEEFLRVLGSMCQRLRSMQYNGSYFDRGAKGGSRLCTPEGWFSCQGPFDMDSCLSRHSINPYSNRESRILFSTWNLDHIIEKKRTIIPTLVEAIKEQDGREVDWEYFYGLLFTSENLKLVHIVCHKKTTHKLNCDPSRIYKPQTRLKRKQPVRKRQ
inactive: erlotinib -0.055 | [1] 0.062 | [2] 0.071 | [3] 0.048 | [4] 0.084 | [5] 0.047 | [6] 0 | [7] 0.013 | [8] -0.019 | IRAK-1-4 Inhibitor I 0.008

DERA (UniProt Q9Y315)
UniProt Q9Y315, sequence (Q9Y315 whole entry, looked up): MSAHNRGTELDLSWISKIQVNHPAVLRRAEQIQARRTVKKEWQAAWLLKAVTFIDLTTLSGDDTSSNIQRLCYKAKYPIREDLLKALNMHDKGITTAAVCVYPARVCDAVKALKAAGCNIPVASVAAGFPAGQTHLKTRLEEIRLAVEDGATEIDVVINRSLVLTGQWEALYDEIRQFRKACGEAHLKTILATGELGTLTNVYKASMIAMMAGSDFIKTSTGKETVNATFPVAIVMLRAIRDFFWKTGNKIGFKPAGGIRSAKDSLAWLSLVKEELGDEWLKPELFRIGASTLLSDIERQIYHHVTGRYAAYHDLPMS
inactive: erlotinib -0.008 | [1] 0.008 | [2] 0.028 | [3] 0.014 | [4] 0.015 | [5] 0.001 | [6] 0.019 | [7] 0.013 | [8] 0.023 | IRAK-1-4 Inhibitor I 0.002
